# Measured values reported in PubChem BioAssay AID1662 (Broad Institute, 2009).
# Several values for one entry are separate records, joined by “and”; a condition that tells them apart may be missing. Identical values can stand only once. Among all 300,000 compounds or so, about 4,000 (1.3%) were called active.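 Rule for the calls: active = mean replicate score, as percent of positive control median, at least 50; inconclusive = mean below 50 but one replicate at or above 50; inactive = mean and every replicate below 50.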 The list comes from a sample in which actives are over-represented; it also holds similar structures and randomly drawn compounds.
# Assay: S. pyogenes SKKanGAS growth inhibitors in kanamycin, primary screen, streptokinase expression inhibitor project, SKKanGAS strain, BacTiter-Glo luminescence (AID 1662);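 note: strain carries kanamycin resistance gene driven by streptokinase promoter and grows in 40 µg/ml kanamycin; loss of luminescence reflects streptokinase promoter inhibition or plain growth inhibition; 0% = median of DMSO wells and 100% = positive control at its reference dose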
# Conditions: 6 h, at 7.5 µM, active compounds read high
row,Compound,inhibition
1,N=c1c2c(-c3ccccc3)c(-c3ccccc3)oc2ncn1Cc1ccco1,63.5% (active)
2,CCCCCCCCCCCCN1C(=O)CSC1c1cccnc1 (stereo unspecified),49.9% (active)
3,CC1CCCCC1NC(=O)CCS(=O)(=O)c1ccc2c(c1)NC(=O)CO2 (stereo unspecified),6.59% (inactive)
4,CC1Cn2c(nnc2-c2cccs2)S1 (stereo unspecified),-5.31% (inactive)
5,CCCCCC(=O)NC(=S)NNC(=O)c1ccc([N+](=O)[O-])cc1,21.9% (inactive)
6,COc1ccc(NC(=O)CSc2nc3ccccc3c(=O)n2C)cc1,-4.23% (inactive)
7,Clc1c(OCCCn2ccnc2)ccc2ccccc12,5.1% (inactive)
8,CCO[C@@H]1OC(C(N)=O)=C[C@H](c2ccc(Br)cc2)[C@H]1CCCO,0.82% (inactive)
9,CCOC(=O)C1(Cc2ccccc2C)CCCN(C(=O)CN2C(=O)CSC2=O)C1 (stereo unspecified),5.85% (inactive)
10,Cc1noc(C)c1CSCC(=O)Nc1ccc(Br)cc1Cl,32.2% (inactive)
11,CSCc1nnc(NC(=O)c2ccc(S(=O)(=O)N3CCCCC3C)cc2)o1 (stereo unspecified),39.4% (inactive)
12,COC(CNC(=O)c1ccc2c(c1)ncn2-c1cc(C)cc(C)c1)OC,0.722% (inactive)
13,CC(C)CC1(C(=O)NCc2ccccn2)C=CCN1C(=O)c1ccccc1 (stereo unspecified),-5.95% (inactive)
14,O=C(Nc1nnc(C2COc3ccccc3O2)o1)c1ccc(F)cc1 (stereo unspecified),103% (active)
15,CCc1ccc(NC(=O)CN2C(=O)COc3ccc(S(=O)(=O)N4CCCC4)cc32)cc1,2.1% (inactive)
16,Cc1cccc(N(CC(=O)N=Nc2c(O)[nH]c3ccccc23)S(C)(=O)=O)c1C,15.7% (inactive)
17,O=C(NC1CCN(C(=S)NCc2ccco2)CC1)c1ccc(F)cc1,13.3% (inactive)
18,CNC(=S)N/N=C/c1cn(Cc2ccc(C)cc2)c2ccccc12,53.8% (active)
19,COc1ccc(CC(=O)NCC(=O)N/N=C/c2cc(Br)ccc2OC)cc1,4.99% (inactive)
20,CC(C)=N/N=C1/NC(=O)C(Cc2ccccc2)S1 (stereo unspecified),0.633% (inactive)
21,O=C(/C=C/c1cnc2ccccc2n1)NC1CCCCCC1,2.73% (inactive)
22,CCc1c(O)cc2n(c1=O)-c1ccccc1C2(C)C,17.4% (inactive)
23,COc1ccccc1N1CCN(C(=O)CCS(=O)(=O)c2ccc3c(c2)NC(=O)C(C)S3)CC1 (stereo unspecified),-2.2% (inactive)

row,Compound,inhibition
1,Cc1cc(N/N=C\c2ccc(Br)cc2)nc(-n2nc(C)cc2C)n1,102% (active)
2,O=C(/C=C/c1ccc([N+](=O)[O-])o1)NNC(=O)c1ccc(F)cc1,52.7% (active)
3,Cc1nc2cc(C(F)(F)F)ccc2n1CCNc1nc(-c2cc(Cl)c(N)c(Cl)c2)cs1,34.8% (inactive)
4,CN1CCN(C(=O)CCc2nc(-c3ccc(Cl)cc3)no2)CC1,-5.8% (inactive)
5,O=C(NCc1ccccc1)C(c1ccco1)N(C(=O)c1csnn1)c1ccccc1F (stereo unspecified),1.53% (inactive)
6,CCc1nn(CCCN2CCN(c3cccc(Cl)c3)CC2)c(=O)n1CCOc1ccccc1,-2.67% (inactive) and -3.29% (inactive)
7,CN(CCc1ccccn1)S(=O)(=O)c1ccc2c3c(cccc13)C(=O)N2,-0.86% (inactive)
8,Cc1ccc(CSc2nc(-c3ccccc3)c(C#N)c(=O)[nH]2)cc1,43.6% (inactive)
9,CCCC(=O)NC(Nc1ccccc1OC)C(Cl)(Cl)Cl (stereo unspecified),1.6% (inactive)
10,Cc1ccc(CNCc2ccc3c(c2)OCO3)c(C)c1,0.677% (inactive)
11,O=c1[nH]oc(O)c1-c1ncc(C(F)(F)F)cc1Cl,-8.5% (inactive)
12,Fc1ccccc1CNC(=S)Nc1ccc(Cl)cc1,18% (inactive)
13,Cc1cccc(NC(=S)Nc2ccc3cn[nH]c3c2)c1,2.46% (inactive)
14,CCN(CC)S(=O)(=O)c1ccc(N2CCOCC2)c(NC(=O)C2CSC3(C)CCC(=O)N23)c1 (stereo unspecified),52.3% (active)
15,CCCCCCSc1nsc(N)n1,5.66% (inactive)
16,COc1ccc(CCNC(=O)COC(=O)Cc2cc(OC)c(OC)c(OC)c2)cc1,1.27% (inactive)
17,CCOC(=O)/C(C#N)=C/c1cn(CCC(=O)O)nc1-c1ccc(Br)cc1,-0.784% (inactive)
18,CC(=O)N[C@H]1[C@H]([C@H](O)[C@H](O)CO)OC(C(=O)O)=C[C@@H]1O,-0.96% (inactive)
19,CCOc1ccc2[nH]c(=O)c(CN(CCCO)S(=O)(=O)c3ccc(F)cc3)cc2c1,0.803% (inactive)
20,CC(Oc1ccc2ccccc2c1)C(=O)NNC(=S)NC(=O)c1ccco1 (stereo unspecified),128% (active)
21,Cc1ccc(NC(=O)C2CC(=O)N(c3ccc4c(c3)OCCO4)C2)cc1S(=O)(=O)N1CCCCCC1 (stereo unspecified),-2.91% (inactive)
22,COc1cc(C)c(S(=O)(=O)N2CCOCC2)c(C)c1C,0.811% (inactive)
23,COc1cc2ccccc2cc1C(=O)Nc1ccc(NC(=O)c2cccs2)cc1,64.7% (active)

row,Compound,inhibition
1,Oc1cccc2ccc(/C=C/c3ccc(Br)s3)nc12,77.1% (active)
2,C=CCNC(=S)NNC(=O)c1cc(Cl)ccc1OC,3.23% (inactive)
3,Cc1ccc(C)c(N2CCN(C(=O)CCCCCn3c(=S)[nH]c4ccc(N5CCOCC5)cc4c3=O)CC2)c1,50.8% (active)
4,O=C1CCCc2c1nc(-c1cccc(Cl)c1)n2O,-3.24% (inactive)
5,CC(C)CN(Cc1c(O)ccc2c(=O)c(-c3ccccc3)coc12)CC(C)C,0.595% (inactive)
6,Cc1ccc(C(=O)Nc2nnc(C3=COCCO3)o2)cc1C,85.9% (active)
7,CCC(c1nnc(SCC(=O)NNC(=O)c2ccccc2)n1Cc1ccccc1)N(C)C (stereo unspecified),-9.47% (inactive)
8,Cc1cc(C(=O)OCC(=O)NCc2ccco2)c(C)n1-c1ccccc1,2.24% (inactive)
9,COc1cc(NC(=O)c2cccs2)ccc1NC(=O)c1ccccc1Cl,3.93% (inactive)
10,COc1ccc(N2CCN(C(C)=C3C(=O)c4ccccc4C3=O)CC2)cc1,0.489% (inactive)
11,Cc1noc(C)c1CSCC(=O)Nc1nc2ccc(Oc3ccccc3)cc2s1,51.3% (active)
12,Cc1scc(C(=O)NNC(=S)NCC(C)C)c1C,-0.356% (inactive)
13,Cc1nc(Cl)cc(N/N=C/c2ccccc2)n1,-4.1% (inactive)
14,CN(Cc1ccccc1)C(=O)c1ccc(NC2=NC3CS(=O)(=O)CC3S2)cc1 (stereo unspecified),-1.29% (inactive)
15,O=C1Cc2ccccc2Sc2ccc(Cl)cc21,75% (active)
16,COc1ccc(S(=O)(=O)N2CCOC23CCN(S(=O)(=O)c2ccc([N+](=O)[O-])cc2)CC3)cc1,2.41% (inactive)
17,Cc1cc(C)cc(C(=O)NC(CC(N)=O)c2ccc(N3CCC(N4CCCCC4)CC3)c([N+](=O)[O-])c2)c1 (stereo unspecified),-2.72% (inactive)
18,Cc1cccc(-n2c(SCC(N)=O)nc3c(c2=O)C2(CCCCC2)Cc2ccccc2-3)c1,13.1% (inactive)
19,CCOc1cc(-c2cc(-c3ccc(OC)cc3)nc(N)c2C#N)ccc1O,30.5% (inactive)
20,CCOc1ccc(C(=O)Nc2c3c(nn2-c2ccccc2)CS(=O)(=O)C3)cc1,1.84% (inactive)
21,COc1ccc2sc(N(CCCN(C)C)C(=O)c3ccc(S(=O)(=O)N(C)C4CCCCC4)cc3)nc2c1,-0.457% (inactive)
22,O=C(CSc1nc(Nc2ccccc2)nc(N2CCOCC2)n1)Nc1cc(Cl)ccc1O,78.3% (active)
23,Oc1cccc(/C=N/Nc2ccc(Cl)nn2)c1O,-9.25% (inactive)

row,Compound,inhibition
1,CC(C)(C)c1cc(C(=O)N/N=C/c2ccc([N+](=O)[O-])s2)n[nH]1,51.8% (active)
2,COc1ccc(/C=N/NC(=O)C2CC2)c(OC)c1OC,14.5% (inactive)
3,Cc1ccccc1-n1c(SCC(=O)Nc2cccc3ccccc23)nc(O)cc1=O,18.6% (inactive)
4,O=S(=O)(NC1CCCCC1N1CCCCC1)c1ccc(Cl)cc1 (stereo unspecified),1.78% (inactive)
5,C=CCNc1nc(N)c([N+](=O)[O-])c(NC2CCCCC2)n1,6.03% (inactive)
6,COc1ccc(-c2oc3ncn(Cc4ccco4)c(=N)c3c2-c2ccc(OC)cc2)cc1,55% (active)
7,CC(C)(C)c1cc2cccnc2n1Cc1cccc(F)c1,-3.63% (inactive)
8,CCOP(=O)(OCC)C(Nc1cccc(C)c1)c1ccc(F)cc1 (stereo unspecified),-2.54% (inactive)
9,C=CCC(C(=O)c1ccccc1)[N+](C)(C)CC=C (stereo unspecified),2.59% (inactive)
10,Oc1ccc(C2Nc3cccc4cccc(c34)N2)cc1,3.2% (inactive)
11,Cc1nnc(SCC(=O)NC2CCCC2)s1,-0.971% (inactive)
12,CCOC(=O)NNc1cc(C(F)(F)F)ccn1,0.731% (inactive)
13,CCOC(=O)C1=C(C)Nc2sc(C(=O)c3ccc(Br)cc3)c(N)c2C1c1ccc(C(=O)OC)cc1 (stereo unspecified),22% (inactive)
14,C#CCNC(=O)C1=C[C@@H](c2ccccc2)[C@H](CCCO)[C@@H](OCC)O1,0.924% (inactive)
15,Cc1ccc(-c2nc3ccccc3[nH]2)cc1NC(=O)c1sc2ccccc2c1Cl,4.45% (inactive)
16,O=C(CCN1C(=O)[C@@H]2Cc3ccccc3CN2C1=O)NCc1ccccc1,-1.78% (inactive)
17,CCCCCn1c(SCCC(C)C)nc2c1c(=O)[nH]c(=O)n2C,26.4% (inactive)
18,COC(=O)Cc1ccc(Oc2ncc(C(F)(F)F)cc2Cl)cc1,-5.08% (inactive)
19,O=[N+]([O-])c1ccc(S(=O)(=O)Nc2cccc(-c3ccc(N4CCCC4)nn3)c2)cc1,0.0506% (inactive)
20,Cn1sc(NC(=O)c2ccccc2)nc1=O,1.73% (inactive)
21,Cc1ccc(NC(=O)c2nc[nH]c2C(=O)N[C@@H](CCCCNC(=O)OC(C)(C)C)C(=O)OC(C)(C)C)cc1,76.8% (active)
22,O=C(NC1CC1)c1ccc(-c2ccccc2)cc1,1.81% (inactive)
